These results are taken from PubChem BioAssay AID2685 (National Center for Advancing Translational Sciences (NCATS), 2010).

Molecules are shown by their SMILES. Screen size: about 320,000 compounds; about 2,100 (0.66%) were called active. Not shown: some 53% with an inconclusive outcome. Calls follow the shape of the dose curve; as a rule, active = well fitted inhibition curve with a large enough effect in the signal ratio, with a control signal flat (not every such curve was filed as active); inconclusive = small, poorly fitted or top-dose-only effect, or effect the other way, or a change in a side signal; inactive = flat fitted curve, though single readings scatter; the % refers to the signal ratio. Shown is part of a subset that was picked to be rich in actives.
Potency is read from the fitted curve at half-maximal effect.

This experiment is described as follows: qHTS Assay for Lipid Storage Modulators in Drosophila S3 Cells.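 As to cell number change: cells counted by Cell Tracker Red CMTPX staining in the red channel.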 As to lipid storage change, negative = inhibition: % is scaled to controls: 0 for no effect and ±100 for the full control effect. The following applies: BODIPY lipid droplet fluorescence, 18-24 h, cells fed with added oleic acid; cell number change: measured here: cell count max response; series mostly up to 46.1 µM; lipid storage change, negative = inhibition: at the top concentration. Put shortly:
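Drosophila S3 cells got compounds at several concentrations plus oleic acid (400 uM solution). Laser-scanning cytometry with 488 nm excitation read lipid droplets at 500-530 nm and cells at 575-640 nm. Percent activity was relative to 20 uM Triacsin C.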
(In general: qHTS replaces the single test concentration by a dilution series.)
Regarding `COc1ccc2oc(CS(=O)c3ccccc3)c(C(=O)O)c2c1` (configuration not stated), the “lipid storage change, negative = inhibition” value was 12.5% (inactive) and the cell number change turned out to be 13.2%.

`C(=NC12CN3CN(CN(C3)C1)C2)c1ccc2c(c1)OCO2`: the Potency is 25.9 µM (active) and the cell number change was -2.59%. Take `Cc1ccc(C(=O)N[C@H](C(=O)OCc2nnc(-c3ccccc3)o2)C(C)C)cc1`: the “lipid storage change, negative = inhibition” value is -7.03% (inactive) and the cell number change was determined as -21.1%. As to `CCOC(=O)c1sc(NC(=O)c2ccccc2OCC)nc1C`, the “lipid storage change, negative = inhibition” value is 5.11% (inactive) and the cell number change is 6.73%. In the case of `COC(=O)c1ccc(NC(=O)CSc2nc(=O)n3cccc(C)c3n2)cc1`, the “lipid storage change, negative = inhibition” value is 8.53% (inactive) and the cell number change amounted to -5.09%. Consider `O=C(Cn1cc(S(=O)(=O)Cc2ccccc2)c2ccccc21)N1CCOCC1`, for which the “lipid storage change, negative = inhibition” value was 10.8% (inactive) and the cell number change was determined as 6.54%. `CCCS(=O)(=O)N1CCCC(C(=O)Oc2ccc(Cl)cc2)C1` (configuration not stated): the compound was classed as inactive and the cell number change is 14%. `CN1C(=O)/C(=C/c2ccc(O)c([N+](=O)[O-])c2)N(C)C1=S`: the “lipid storage change, negative = inhibition” value was 3.49% (inactive) and the cell number change is 0.447%. In the case of `O=C(NCCc1ccc(Cl)cc1)Nc1ccc(F)cc1`, the “lipid storage change, negative = inhibition” value is -17.8% (inactive) and the cell number change came to -2.02%.

For `COc1ccc(OC)c(NC(=O)CN2C(=O)C(=O)N(Cc3ccccc3)C2=O)c1`, the Potency is 2.31 µM (active) and the cell number change was found to be -12.4%. As to `COc1cccc(-c2cc(C(=O)Nc3ccc(OC)c(OC)c3)no2)c1`, the “lipid storage change, negative = inhibition” value was 5.84% (inactive) and the cell number change is -25.5%. Consider `CCOc1ccc(S(=O)(=O)Nc2cccc(C(=O)N3CCN(c4ccc(OC)cc4)CC3)c2)cc1`, for which the “lipid storage change, negative = inhibition” value was 6.02% (inactive) and the cell number change amounted to -10.3%. In the case of `COC(=O)CCN(C(=O)c1ccc(OC(C)=O)cc1)c1ccccn1`, the “lipid storage change, negative = inhibition” value was 2.15% (inactive) and the cell number change was found to be 6.03%.

Consider `O=C(c1ccc(C#CC2(O)CCCCC2)cc1)N1CCOCC1`, for which the call was inactive and the cell number change is 5.75%.

`Cc1c(C(=O)NCC2COc3ccccc3O2)oc2ccc(S(=O)(=O)N3CC(C)CC(C)C3)cc12` (configuration not stated): the outcome was inactive and the cell number change was 0.959%. With `CC(Sc1nccn1C)C(=O)Nc1ccccc1` (configuration not stated), the outcome was inactive and the cell number change came to -8.41%. On to `COc1ccc(/C=C2\N=C(C)N(c3ccc4ccccc4c3)C2=O)cc1OC`, for which the Potency is 5.17 µM (active) and the cell number change is 14.3%. Regarding `CCc1ccc(NC(=O)c2sc3nc4n(c(=O)c3c2C)CCC4)cc1`, the Potency is 2.31 µM (active) and the cell number change is -24%.

For `CS(=O)(=O)N1CCC(C(=O)N2CCN(c3ccccc3F)CC2)CC1`, the “lipid storage change, negative = inhibition” value was -2.62% (inactive) and the cell number change is 9.98%.

For the compound `CN1CCN(C(c2ccc(Br)cc2)c2cc(Cl)c3cccnc3c2O)CC1` (configuration not stated), the Potency is 20.6 µM (active) and the cell number change is 5.13%.

Turning to `O=C(NC1CC1)C1CCN(C(=O)c2ccccc2Cl)CC1`, the result was inactive. Take `CC(=O)N1CCN(S(=O)(=O)c2c(C)n(C)c(=O)n(C)c2=O)CC1`: the “lipid storage change, negative = inhibition” value is -16.5% (inactive) and the cell number change turned out to be 5.18%. Consider `COc1cc(C(=O)NC2CC(C)(C)Cc3c2cnn3-c2ccccc2)cc(OC)c1OC` (configuration not stated), for which the “lipid storage change, negative = inhibition” value is 6.07% (inactive) and the cell number change is 9.79%. As for `CCCCNC(=O)CCn1c(=O)c2cccn2c2ccc(F)cc21`, the “lipid storage change, negative = inhibition” value was -5.76% (inactive) and the cell number change turned out to be -8.11%. For the compound `COc1cccc(NC(=O)CN(C)C(=O)c2cn(-c3ccccc3)nc2-c2cccnc2)c1`, the “lipid storage change, negative = inhibition” value was -11.3% (inactive) and the cell number change came out at -3.75%. In the case of `C#CCOc1ccc(C2C3=C(CC(C)(C)CC3=O)N(CC(=O)O)C3=C2C(=O)CC(C)(C)C3)cc1OC`, the Potency is 10.3 µM (active) and the cell number change was -7.42%. On to `CC(C)(C)c1csc(Sc2ncccc2[N+](=O)[O-])n1`, for which the “lipid storage change, negative = inhibition” value was -5.1% (inactive) and the cell number change was -11.2%. For the compound `COC(=O)c1c(NC(=O)c2ccc(N(C)S(=O)(=O)c3ccc(C)cc3)cc2)sc2c1CCCC2`, the “lipid storage change, negative = inhibition” value was 8.28% (inactive) and the cell number change was -4.01%.

Regarding `O=C(C1CSC2(c3ccc(F)cc3)CCC(=O)N12)N1CCCCCC1` (configuration not stated), the Potency was 18.4 µM (active) and the cell number change was -5.6%. In the case of `Cc1cnc(NC(=O)CCNC(=O)c2ccccc2Cl)s1`, the “lipid storage change, negative = inhibition” value is -19.1% (inactive). Turning to `Cc1noc(C(=O)NCc2cccnc2)c1Cl`, the “lipid storage change, negative = inhibition” value was 1.19% (inactive) and the cell number change is 3.97%.

For `CCOC(=O)Nc1ccc2c(CN3CCN(S(=O)(=O)c4ccccc4)CC3)cc(=O)oc2c1`, the “lipid storage change, negative = inhibition” value is 4.48% (inactive) and the cell number change worked out at 3.64%. Take `O=C(NCC1CCCN(C(=O)Cc2ccccc2Cl)C1)c1ccc(F)cc1` (configuration not stated): the outcome was inactive and the cell number change stood at 17.2%.

Regarding `CC(=O)c1ccccc1NC(=O)COC(=O)c1ccccc1NC(=O)c1ccccc1`, the “lipid storage change, negative = inhibition” value was -2.12% (inactive) and the cell number change is -15%. Regarding `CC(C)(C)NC(=O)COC(=O)C1c2ccccc2Oc2ccccc21`, the “lipid storage change, negative = inhibition” value was 22.1% (inactive) and the cell number change is -10.4%. As for `CC(=O)c1ccccc1NC(=O)COC(=O)/C(=C/c1ccccc1)n1nnnc1C`, the Potency was 7.31 µM (active) and the cell number change is -27.9%.

In the case of `CC(=O)c1ccccc1NC(=O)COC(=O)c1c(C)nn(-c2ccccc2)c1C`, the “lipid storage change, negative = inhibition” value was 0.367% (inactive) and the cell number change was -19.3%. With `CC(C)(C)NC(=O)COC(=O)c1ccccc1Oc1ccccc1`, the “lipid storage change, negative = inhibition” value is 8.37% (inactive). In the case of `Cc1nnnn1/C(=C\c1ccccc1)C(=O)OCC(=O)Nc1cccc(S(=O)(=O)N(C)C)c1`, the Potency is 3.66 µM (active) and the cell number change is -25%.

Turning to `Cc1nnnn1/C(=C\c1ccccc1)C(=O)OCC(=O)NC(C)(C)C`, the Potency was 4.11 µM (active) and the cell number change is -11.4%. With `CN(C)S(=O)(=O)c1cccc(NC(=O)COC(=O)C2(c3ccccc3F)CCCC2)c1`, the Potency was 8.2 µM (active) and the cell number change is -25.4%. Take `CN(C)S(=O)(=O)c1cccc(NC(=O)COC(=O)CNC(=O)c2ccccc2F)c1`: the call was inactive. On to `CN(C)S(=O)(=O)c1cccc(NC(=O)CSc2nnnn2-c2ccccc2)c1`, for which the “lipid storage change, negative = inhibition” value was -9.83% (inactive) and the cell number change is -3.51%. Taken in the same sequence, the figures for `Cc1cc(C(=O)OCC(=O)Nc2cccc(S(=O)(=O)N(C)C)c2)c2ccccc2n1` were -9.59% (inactive) and -13.9%. On to `NS(=O)(=O)c1cccc(NC(=O)COC(=O)C2(c3cccc(F)c3)CCCC2)c1`, for which the “lipid storage change, negative = inhibition” value is 14.4% (inactive) and the cell number change was -1.45%. With `COc1ccc(C2N(c3ccc4c(c3)OCCO4)C(=O)C2(F)F)cc1OC` (configuration not stated), the “lipid storage change, negative = inhibition” value is -8.57% (inactive) and the cell number change was -17.8%. In the case of `Cc1c(Cl)cccc1NC(=O)NCc1ccc(F)cc1`, the “lipid storage change, negative = inhibition” value was -7.7% (inactive) and the cell number change is 3.73%. For `COc1cccc(-c2noc(C3CCCN(C(=O)c4cccc(F)c4)C3)n2)c1` (configuration not stated), the compound was called inactive and the cell number change was -8.07%.
